What is called inhibition is the drop in the measured response relative to a control, in per cent. A high value points to a response far below the control.

The structures appear in SMILES notation.

Consider 34 molecules from ChEMBL document CHEMBL1961873, “Compounds: GSK PKIS; Assays: Nanosyn kinase panel” (2012).
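Note: each figure is a mean percent inhibition of GSK3A activity, from a screen of the GSK published kinase inhibitor set.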

Glycogen synthase kinase-3 alpha (Homo sapiens), sequence (P49840 2-483 limits assumed): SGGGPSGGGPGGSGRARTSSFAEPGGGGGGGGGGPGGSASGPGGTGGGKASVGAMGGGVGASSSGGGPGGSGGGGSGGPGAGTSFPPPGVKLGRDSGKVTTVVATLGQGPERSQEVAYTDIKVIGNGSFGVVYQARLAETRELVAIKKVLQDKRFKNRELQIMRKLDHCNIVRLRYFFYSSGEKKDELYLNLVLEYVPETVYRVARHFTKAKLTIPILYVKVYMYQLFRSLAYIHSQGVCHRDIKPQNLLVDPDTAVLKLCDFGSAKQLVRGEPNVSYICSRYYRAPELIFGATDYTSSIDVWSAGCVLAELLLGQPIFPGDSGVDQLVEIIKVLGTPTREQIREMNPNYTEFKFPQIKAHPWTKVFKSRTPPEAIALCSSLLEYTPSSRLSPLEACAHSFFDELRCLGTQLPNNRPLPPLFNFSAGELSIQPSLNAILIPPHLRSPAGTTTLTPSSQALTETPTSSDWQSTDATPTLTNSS

This assay addresses Glycogen synthase kinase-3 alpha (Homo sapiens) (UniProt P49840). Particulars: at 1 µM.
Consider `COc1cc2ncn(-c3cc(OCc4ccccc4C(F)(F)F)c(C(N)=O)s3)c2cc1OC`, for which the inhibition came out at 4.9%. In turn, `CCn1c(-c2nonc2N)nc2c(N3CCCC3)nccc21` gave an inhibition of 4.77%. The value for `COc1ccc(-c2coc3ncnc(N)c23)cc1` was 3.86%; that for `Nc1nc(-c2ccc3c(c2)C(=Cc2cc(Br)c(O)c(Br)c2)C(=O)N3)cs1` was 4.94%. Consider `CS(=O)(=O)CCN(CC#N)Cc1ccc(-c2ccc3ncnc(Nc4ccc(OCc5cccc(F)c5)c(Cl)c4)c3c2)o1`, for which the inhibition was 0.08%. The value for `COc1ccc(-c2nn3ncccc3c2-c2ccnc(Nc3ccc(Cl)c(C(F)(F)F)c3)n2)cc1` was 3.98%; that for `Cc1ccc(NC(=O)c2ccnc(N3CCCC3)c2)cc1-c1ccc(C(=O)NCC2CC2)cc1` was 5.65%; that for `CC(C)=Cc1cccc2c1/C(=N/Nc1ccc(S(N)(=O)=O)cc1)C(=O)N2` was 53.5%. Consider `COc1cc2ncn(-c3cc(O[C@@H](C)c4ccccc4Cl)c(C(N)=O)s3)c2cc1OC`, for which the inhibition was found to be 6.38%. The figure for `CCCN1CCC(Oc2cc(Nc3nc(Nc4cccc(F)c4C(N)=O)c4cc[nH]c4n3)c(OC)cc2Cl)CC1` is 9.53%; for `Cc1nnc(-c2ccc(C)c(-c3ccc(C(=O)Nc4cccc(C#N)c4)cc3)c2)o1` it is 4.82%; for `NS(=O)(=O)c1ccc(N/N=C2\C(=O)Nc3ccc(C(=O)NCCc4c[nH]cn4)cc32)cc1` it is 86.8%. Take `CC1=C(C(=O)Nc2ccc3[nH]ncc3c2)C(c2ccc3ccccc3c2)CC(=O)N1` (centres undefined): the inhibition stood at 5.8%.

In turn, `NCc1ccc(-c2nc(-c3ccc(Cl)c(O)c3)c(-c3ccncc3)[nH]2)cc1` registered an inhibition of 32.5%. The value for `COc1cc(C=NNc2ncnc3c2cnn3-c2ccccc2)ccc1O` was 79.2%.

`Cc1ccc(C(=O)NC2CCCCC2)cc1-c1ccc(C(=O)NCC2CC2)cc1` yielded an inhibition of 1.84%. The figure for `COc1cc2c(cc1Nc1nc(N3CCc4ccccc43)c3cc[nH]c3n1)N(C(=O)CN(C)C)CC2` is 1.16%; for `CC1=C(C(=O)Nc2ccc3[nH]ncc3c2)C(c2ccc(Cl)c(Cl)c2)CC(=O)N1` (centres undefined) it is 4.5%; for `Nc1ncnc2occ(-c3ccc(NC(=O)Nc4cc(C(F)(F)F)cc(C(F)(F)F)c4)cc3)c12` it is 5.65%. The molecule `CS(=O)(=O)CCNCc1nc(-c2ccc3ncnc(Nc4ccc(F)c(Cl)c4)c3c2)cs1` returned an inhibition of 3.03%. On to `COc1ccccc1Nc1ncc(-c2ccccc2)o1`, for which the inhibition came out at 3.92%.

`CCn1c(-c2nonc2N)nc2cncc(C(=O)N3CCNCC3)c21`: the inhibition came to 2.61%. The figure for `CS(=O)(=O)Nc1ccc(N/C=C2\C(=O)Nc3ccccc32)cc1` is 19.6%; for `CNC(=O)c1cncc(/C=C/c2c(Cl)cccc2Cl)c1` it is 3.81%; for `Fc1cccc(COc2ccc(Nc3ncnc4sc(-c5cccs5)cc34)cc2Cl)c1` it is 6.14%. The molecule `N#Cc1c(NC(=O)c2cccc3ccccc23)sc2c1CCCC2` had an inhibition of 6.65%.

As for `CCc1cccc(NC(=O)Nc2ccc(Oc3ccc4nc(NC(=O)OC)[nH]c4c3)cc2)c1`, the inhibition was determined as 4.83%. The value for `CCn1c(-c2nonc2N)nc2ccncc21` was 7.82%; that for `O=C1Nc2ccc(C(=O)c3ccco3)cc2C1=Cc1cc(Cl)c(O)c(Cl)c1` was 70.1%; that for `CS(=O)(=O)CCNCc1ccc(-c2ccc3ncnc(Nc4ccc(OCc5ccccc5)c(Cl)c4)c3c2)o1` was 4.24%. The value for `CCn1c(-c2nonc2N)nc2cncc(C(=O)N3CC[C@H](N)C3)c21` was 19.3%. The value for `Cc1cccc(-c2n[nH]cc2-c2ccc3ncccc3n2)n1` was 1.15%. Take `CCCN1CCC=C(c2ccc(Nc3nc(Nc4ccccc4C(N)=O)c4cc[nH]c4n3)c(C)c2)C1`: the inhibition was found to be 28.1%.

With `Nc1ncnc2occ(-c3ccc(NC(=O)Nc4cccc(C(F)(F)F)c4)cc3)c12`, the inhibition turned out to be 9.54%.
